Results filed as inconclusive are left out. Entries that show only a call come without a potency. Activity calls are given as the source filed them. The call rests on the fitted dose curve; in most records, active means well fitted cell-killing curve with a large enough effect; inconclusive means small, poorly fitted or top-dose-only effect, or effect the other way; inactive means flat fitted curve, though single readings scatter.
Tests used:
Tov-21-G = test: Primary qHTS to identify gynecologic anti-cancer compounds using libraries of approved drugs and bioactive compounds (AID 1345084); conditions: Gynecologic cancer cell panel viability, ATPlite luminescence, 48 h; series mostly up to 57.5 µM; further: nearly all actives have a fitted effect of over 55% in size
How it was run: (§1)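 Five-point cytotoxicity, 48 h drug exposure at 37 C, 5% CO2, on cells seeded 16 h beforehand. ATP content read by ATPlite luminescence.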

Tov112D = test: as above; conditions: Gynecologic cancer cell panel viability, ATPlite luminescence, 48 h; series mostly up to 57.5 µM
How it was run: as §1

Structure (SMILES) | Potency (Tov-21-G) | Potency (Tov112D)
NS(=O)(=O)c1ccc(N2CCCCS2(=O)=O)cc1 | inactive | inactive
CN(C)c1cc2c(Nc3ccc4c(cnn4Cc4ccccc4)c3)ncnc2cn1 | inactive | inactive
NS(=O)(=O)c1cc2c(cc1Cl)CN(C1CCCCC1)C2=O | inactive | inactive
Brc1ccc([C@H]2CN3CCSC3=N2)cc1 | inactive | inactive
C/C(=C1\CCOC(=O)S1)N(C=O)Cc1cnc(C)nc1N | inactive | inactive
